TDP1 cell noCPT: qHTS for Inhibitors of human tyrosyl-DNA phosphodiesterase 1 (TDP1): qHTS in cells in absence of CPT. DT40 Tdp1-/- hTDP1 cells, no CPT, ATP luminescence, 48 h. Potency, µM (titrated, usually from 46.2 µM), inactives show top-dose activity change, negative = growth inhibition, usual class: inhibitors. actives 15% (n = 420,000); also: potency is read from the fitted curve at half-maximal effect; nearly all actives have a fitted effect of over 55% in size
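DT40 Tdp1-/-;hTDP1 cells, no CPT (DMSO vehicle only), 400 cells/well; compounds pin-transferred; ≥48 hr, 37 °C; CellTiter-Glo 30 min RT dark, luminescence read.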
Giardia kill: kills Giardia lamblia. AID 540267. Giardia lamblia trophozoite viability. actives 0.15% (n = 340,000). activity change, % at 7.66 µM, hits read low; in the data active = activity change below about -80%; inconclusive = between about -30% and that limit;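 also: parasites exposed to compound for two days anaerobically before the ATP read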
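Anaerobic 48 hrs incubation at 37 deg C of 100 trophozoites/well with test compounds; ATPLite 1-Step luminescence, 15-30 min RT, reports cellular ATP as viability.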
TDP1 block: blocks human tyrosyl-DNA phosphodiesterase 1; AID 485290; Q9NUW8; actives 0.28% (n = 350,000); recombinant TDP1, AlphaScreen DNA substrate cleavage; Potency, µM (series often up to 130 µM), without a hit: at the top dose activity change, negative = inhibition, usual class: inhibitors; also: potency is read from the fitted curve at half-maximal effect; nearly all actives have a fitted effect of over 40% in size
Target sequence (Q9NUW8 whole entry, looked up): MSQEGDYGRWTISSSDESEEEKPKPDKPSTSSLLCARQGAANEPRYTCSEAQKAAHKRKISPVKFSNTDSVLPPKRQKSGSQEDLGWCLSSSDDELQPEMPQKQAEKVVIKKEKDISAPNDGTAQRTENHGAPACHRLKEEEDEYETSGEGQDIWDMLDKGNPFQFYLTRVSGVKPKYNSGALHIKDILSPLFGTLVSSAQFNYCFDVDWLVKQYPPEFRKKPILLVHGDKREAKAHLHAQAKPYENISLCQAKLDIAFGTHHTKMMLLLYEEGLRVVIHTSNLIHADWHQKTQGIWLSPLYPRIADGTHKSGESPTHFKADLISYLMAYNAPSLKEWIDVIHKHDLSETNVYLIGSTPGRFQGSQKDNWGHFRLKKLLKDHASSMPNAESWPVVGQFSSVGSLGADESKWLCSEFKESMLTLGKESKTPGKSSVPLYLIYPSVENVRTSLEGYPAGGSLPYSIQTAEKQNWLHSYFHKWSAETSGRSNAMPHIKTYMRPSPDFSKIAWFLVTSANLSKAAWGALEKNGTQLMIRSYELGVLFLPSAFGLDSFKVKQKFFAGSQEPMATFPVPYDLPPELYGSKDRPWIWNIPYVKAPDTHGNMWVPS
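Compounds were preincubated with Tdp1 (1 nM final) for 15 min at room temperature before substrate (15 nM final) started a 5 min reaction; beads (10 ug/ml final) were then added for 10 min before AlphaScreen detection.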
IL-1B inflam inh: inflammasome signaling inhibition, IL-1 beta readout; THP-1 LPS/ATP IL-1B secretion, AlphaLISA, 16 h; active compounds read low; activity change, % at 57.5 µM; actives 4.7% (n = 360,000); in the data active = activity change below about -50%; inconclusive = mostly about -30% to -49%
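THP-1 cells pretreated 1 hr with compounds (up to 57.5 uM final), then stimulated with LPS (250 ng/mL final) plus ATP (1.25 mM final); secreted IL-1B measured by AlphaLISA after 16 hr, decreased signal indicating inhibition.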
TDP1 cell CPT: DT40-hTDP1 cell growth loss with CPT; actives 12% (n = 420,000); chicken DT40 Tdp1-/-;hTDP1 cells + 20 nM CPT, ATP luminescence, 48 h; Potency, µM (top dose mostly 46.2 µM), without a hit: at the highest dose activity change, negative = growth inhibition, actives largely listed as inhibitors; also: potency is read from the fitted curve at half-maximal effect; nearly all actives have a fitted effect of over 55% in size
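Chicken DT40 Tdp1-/- cells complemented with human TDP1, 400 cells/well, exposed to compounds plus 20 nM camptothecin for at least 48 h at 37 C; viability read as ATP content by CellTiter-Glo luminescence.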
ELG1 repair inh: inhibitors of ELG1-dependent DNA repair in HEK293T cells; Potency, µM (doses to about 46.1 µM), inactives show at the highest dose activity change, negative = inhibition, actives largely listed as inhibitors; actives 2.3% (n = 330,000); HEK293T ELG1-luciferase reporter, luminescence, 16 h; DNA damage induced by 5-fluorouridine; also: potency is read from the fitted curve at half-maximal effect; nearly all actives have a fitted effect of over 55% in size
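Cells (2,000 per well) received 5-fluorouridine plus test compound or DMSO and were incubated 16 hr at 37 °C, 5% CO2. Luciferase activity was read by luminescence 30 min after ONE-Glo addition; signal suppression marked inhibition of damage-induced ELG1 function.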
* = called active by the depositor; [ ] = remark or other dose. Only some compounds are listed: those with a hit (about 19% of all), similar ones and a draw of the others. Unless noted, calls follow the shape of the dose curve; as a rule, active = well fitted curve in the direction sought with a large enough effect; inconclusive = small, poorly fitted or top-dose-only effect, or another doubt; inactive = no such curve, though single readings can be large; an effect the other way counts as inactive or inconclusive. % is scaled to controls: 0 for no effect and ±100 for the full control effect.

Screening CC(C)Cn1c(SCC(=O)N2CCCCC2)nc2ccccc2c1=O returned TDP1 cell noCPT 26µM*, Giardia kill 3, TDP1 block -7%[56.1 µM], IL-1B inflam inh -1, TDP1 cell CPT inconclusive and ELG1 repair inh inconclusive.
Screening COc1ccccc1N1CCN(C(=O)c2ccc3ncsc3c2)CC1 returned TDP1 cell noCPT 2.3µM*, Giardia kill 6, IL-1B inflam inh 17 and TDP1 cell CPT 6.5µM*.
For CCOC(=O)c1cnc(-n2nc(C)cc2C)nc1NC the results were TDP1 cell noCPT inconclusive, Giardia kill -25, TDP1 block 7%, IL-1B inflam inh -14, TDP1 cell CPT inconclusive and ELG1 repair inh -10%.
CCOC(=O)N1CCN(C(=O)c2cccc(NS(=O)(=O)c3ccc(F)c(F)c3)c2)CC1 was read as TDP1 cell noCPT -15%, Giardia kill -1, TDP1 block -1%, IL-1B inflam inh 17, TDP1 cell CPT -18% and ELG1 repair inh 5%.
For COCCN1C(=O)c2ccccc2C(C(=O)NCCCN2CCCC2)C1c1c[nH]c2ccccc12 (stereo not given) the results were TDP1 cell noCPT 26µM*, Giardia kill 13, TDP1 block 5%[56.1 µM], IL-1B inflam inh 3, TDP1 cell CPT inconclusive and ELG1 repair inh 0%.
For CCc1nccn1CCC(=O)N1CCCC(Nc2ccc(C(C)C)cc2)C1 (stereo not given) the results were TDP1 cell noCPT 18µM*, Giardia kill 14, TDP1 block 6%, IL-1B inflam inh -6, TDP1 cell CPT inconclusive and ELG1 repair inh -8%.
COc1cc2c(cc1OC)C(SC)=NC1(CCCC1)C2 was read as TDP1 cell noCPT 15µM*, Giardia kill 2, TDP1 block 5%, IL-1B inflam inh inconclusive, TDP1 cell CPT 16µM* and ELG1 repair inh 19%.
For Cc1ccsc1/C=N/NC(=O)c1ccncc1 the results were TDP1 cell noCPT -11%, Giardia kill -16, TDP1 block 6%, IL-1B inflam inh 24, TDP1 cell CPT 6% and ELG1 repair inh 23%.
`CCN(CC)c1cc(C)c2cc(NC(=O)c3cccs3)ccc2n1` gave TDP1 cell noCPT 23µM*, Giardia kill 2, TDP1 block 6%, TDP1 cell CPT 16µM* and ELG1 repair inh inconclusive.
COc1cc(OC)c(CN2CCC(Cc3ccccc3)CC2)cc1Br was read as TDP1 cell noCPT inconclusive, Giardia kill 14, IL-1B inflam inh -58*, TDP1 cell CPT inconclusive and ELG1 repair inh -25%.
O=C(O)c1ccc(CSc2nnc(-c3cccnc3)n2-c2ccc(Br)cc2)cc1 was read as TDP1 cell noCPT -11%, Giardia kill 19, TDP1 block 3%, IL-1B inflam inh inconclusive, TDP1 cell CPT -19% and ELG1 repair inh 1%.
For O=C(CSc1nc2cc(Cl)ccc2s1)Nc1cccc(S(=O)(=O)N2CCOCC2)c1 the results were TDP1 cell noCPT 21µM*, Giardia kill 12, TDP1 block -1%, IL-1B inflam inh 28, TDP1 cell CPT inconclusive and ELG1 repair inh inconclusive.
Screening Cc1ccc(S(=O)(=O)N(CCc2ccccc2)CC(=O)Nc2ccc(Br)cc2)cc1 returned TDP1 cell noCPT 16µM*, TDP1 block 0%[12.3 µM] and TDP1 cell CPT inconclusive.
For Cc1ccc(CNC(=O)c2oc3c(c2C)-c2nn(Cc4ccc(Cl)cc4)cc2CC3)cc1 the results were TDP1 cell noCPT 9.2µM*, TDP1 block 1% and TDP1 cell CPT 10µM*.
For Cc1c2cnn(CC(=O)NC(C)C)c(=O)c2c(C)n1Cc1cccc(Cl)c1 the results were TDP1 cell noCPT inconclusive, TDP1 block 5% and TDP1 cell CPT -28%.
`O=S1(=O)CCO[C@H]2CCCC[C@@H]2N1Cc1cccc(F)c1` gave TDP1 cell noCPT -18% and TDP1 cell CPT -29%.
Screening COc1cc(/C=C/C(=O)OCC(=O)N(CC(C)C)c2c(N)n(Cc3ccccc3)c(=O)[nH]c2=O)ccc1O returned TDP1 cell noCPT inconclusive, Giardia kill -4, IL-1B inflam inh 50 and TDP1 cell CPT inconclusive.
For C=C(CC)C(=O)c1ccc(OCC(=O)O)c(Cl)c1Cl the results were TDP1 cell noCPT 18µM*, Giardia kill -25, TDP1 block 3%, IL-1B inflam inh -94*, TDP1 cell CPT 17µM* and ELG1 repair inh -13%.
Screening Cc1ccc(NC(=O)Nc2ccnc(-c3cccnc3)n2)cc1 returned TDP1 cell noCPT 8.2µM*, Giardia kill -2, TDP1 block -3%, IL-1B inflam inh 36, TDP1 cell CPT 8.2µM* and ELG1 repair inh -20%.
For O=C(Cn1nnc(-c2ccccc2)n1)N/N=C/c1ccco1 the results were TDP1 cell noCPT -23%, Giardia kill -10, TDP1 block 2%, IL-1B inflam inh 5, TDP1 cell CPT -10% and ELG1 repair inh 5%.
`CCCCOc1cccc(C(=O)Nc2ccc3oc(-c4cccnc4)nc3c2)c1` gave TDP1 cell noCPT inconclusive, TDP1 block 4%[12.3 µM] and TDP1 cell CPT inconclusive.
For C#CCn1c(S(=O)(=O)Cc2ccc(F)cc2)nc(-c2ccccc2)c1-c1ccccc1 the results were TDP1 cell noCPT 10µM*, Giardia kill -7, TDP1 block 3%, IL-1B inflam inh inconclusive, TDP1 cell CPT 15µM* and ELG1 repair inh -2%.
O=C(NCc1nc2ccccc2[nH]1)C1=C[C@@H](c2csc3ccccc23)C[C@@H](OCc2ccc(CO)cc2)O1 was read as TDP1 cell noCPT 21µM*, Giardia kill -23, TDP1 block 6%, IL-1B inflam inh 0, TDP1 cell CPT inconclusive and ELG1 repair inh inconclusive.
Screening O=S(=O)(c1cnc(Cl)c(Br)c1)N1CCc2ccccc21 returned TDP1 cell noCPT inconclusive, Giardia kill -24, TDP1 block 1%, IL-1B inflam inh -103*, TDP1 cell CPT 16µM* and ELG1 repair inh 9%.
Screening Cc1c2cnn(CC(=O)N3CCN(c4ncccn4)CC3)c(=O)c2c(C)n1Cc1ccc(F)cc1 returned TDP1 block 3% and ELG1 repair inh -12%.

High-throughput results as filed in PubChem.
